# Compounds without any hit were thinned out: in the full panel of roughly 83,000, 20% have a hit.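 Note: values are percent growth. 100 is the growth of untreated cells, values between 100 and 0 indicate rising inhibition; between -100 and 0 indicates cell death.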 A number with no mark means an inactive call. Calls of active or inactive are those of the source. Rule for the calls: active = growth percent below 10; inactive = the rest.
# Test system: HCT-116 colon
# Test: NCI-60 one-dose screen, 48 h (100 = growth as untreated, 0 = no growth, -100 = all killed)
# Conditions: 10 µM unless noted
row,Structure (SMILES),growth
1,Cc1cc(=O)[nH]c(/C(=N/Nc2ccccc2)C(=O)c2ccc(Cl)cc2)n1,86.9%
2,COc1cc(C2=NN(C=O)C(c3cccc(Nc4ccnc5cc(Cl)ccc45)c3)C2)cc(OC)c1OC (centres undefined),62.6%
3,Cc1cc(C(=O)Nc2ccc3cc(CN4CCOCC4)ccc3n2)c(C)n1-c1ccccc1,29.4%
4,O=C(Nc1cccc(Cl)c1)Nc1cccc(Cl)c1,42.5%
5,COc1cc2c(cc1OC)C(=O)/C(=C/c1cccc(OCC(=O)c3ccccc3)c1)C2,64.6%
6,CN(C)c1ccc(-n2nc3ccccc3n2)cc1,77%
7,N[C@H](CS)C(=O)O,112%
8,CCOc1cc(/C=C/C(=O)C(C(=O)/C=C/c2ccc(OC(=O)CNc3nnc(C)s3)c(OCC)c2)C(=O)CNc2nnc(C)s2)ccc1OC(=O)CNc1nnc(C)s1,-77.7% (active)
9,CC[C@H]1CN2CCc3cc(OC)c(OC)cc3C2C[C@@H]1CC1NCCc2cc(OC)c(OC)cc21 (some centres undefined),-22.9% (active)
10,COc1ccc(N2CCN(CC(=O)N3CCN(c4nnc(-c5ccc(Cl)cc5)c(-c5ccc(Cl)cc5)n4)CC3)CC2)cc1,29.2%
11,O=C(COc1ccc(/C=C2\Oc3ccc4ccccc4c3C2=O)cc1)c1ccc(Cl)cc1,96.7%
12,Cc1nn(-c2nc3ccccc3s2)c(C)c1Oc1ccccc1O,27.4%
13,CCSc1ncc(Br)c(Sc2nc(N)nc3nc[nH]c23)n1,36.8%
14,COc1ccc(C2=NN(C=O)C(c3cccc(Nc4ccnc5cc(Cl)ccc45)c3)C2)cc1 (centres undefined),12%
